Results taken from the supplement of paper PMC9262897, “Low-cost anti-mycobacterial drug discovery using engineered E. coli” (Nature Communications, 2022).
Structures can show the parent of a compound that is named as a salt. ± gives the standard deviation of the averaged measurements.

Experiments:
Assay in all cases: growth (OD600 after 10 h); higher = more growth (less inhibition)
[1] = system: E. coli TESEC Alr+ wild-type control; conditions: compound 0.1 mM; raw OD600 reference: median of DMSO wells 0.241, cell-free background 0.041
Procedure: (§1)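 TESEC Mtb Alr E. coli, or the Alr+ wild-type control, in 384-well plates with Prestwick library compounds at 0.1 mM and 1% DMSO, across arabinose induction levels of 1E3 to 1E7 nM. Growth is read as OD600 after 10 h at 37 °C in triplicate biological replicates.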

E. coli TESEC Mtb Alr [2] = conditions: compound 0.1 mM
Procedure: as §1

E. coli TESEC Mtb Asd = conditions: compound 0.1 mM
Procedure: (§2)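 TESEC E. coli strains in which the native enzyme is deleted and replaced by arabinose-inducible Mtb Asd, DapB, CysH or TrpD, each grown in its selective medium. Strains were screened against the Prestwick library at 0.1 mM and 1% DMSO in 384-well format at low and high arabinose induction. Growth is read as OD600 after 10 h in triplicate.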

E. coli TESEC Mtb DapB = conditions: compound 0.1 mM
Procedure: as §2

[3] = system: E. coli TESEC Alr+ wild-type control; conditions: compound 0.1 mM; raw OD600 reference: median of DMSO wells 0.49, cell-free background 0.052
Procedure: (§3)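 TESEC Mtb Alr E. coli (ΔaraC ΔtolC ΔentC Δalr ΔdadX, arabinose-inducible Mtb Alr) or the Alr+ wild-type control strain, grown in defined M9-fructose medium without D-alanine in 96-well plates with Prestwick library compounds at 0.1 mM and 1% DMSO. Low Alr induction is 0.1 µM arabinose and high induction is 10 mM arabinose.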

E. coli TESEC Mtb Alr [4] = conditions: compound 0.1 mM; remark: listed apart in the source
Procedure: as §3

[5] = arabinose 1000 nM, raw OD600 reference: median of DMSO wells 0.294, cell-free background 0.041
[6] = arabinose 10000 nM, raw OD600 reference: median of DMSO wells 0.264, cell-free background 0.041
[7] = arabinose 100000 nM, raw OD600 reference: median of DMSO wells 0.201, cell-free background 0.041
[8] = arabinose 1000000 nM, raw OD600 reference: median of DMSO wells 0.193, cell-free background 0.041
[9] = arabinose 10000000 nM, raw OD600 reference: median of DMSO wells 0.146, cell-free background 0.041
[10] = arabinose induction (level): High, raw OD600 reference: median of DMSO wells 0.331, cell-free background 0.041
[11] = arabinose induction (level): Low, raw OD600 reference: median of DMSO wells 0.417, cell-free background 0.041
[12] = arabinose induction (level): High, raw OD600 reference: median of DMSO wells […], cell-free background 0.041
[13] = arabinose induction (level): Low, raw OD600 reference: median of DMSO wells 0.227, cell-free background 0.041
[14] = arabinose 100 nM, raw OD600 reference: median of DMSO wells 0.413, cell-free background 0.052
[15] = arabinose 10000000 nM, raw OD600 reference: median of DMSO wells […], cell-free background 0.052

Q: With `Cc1cc(NS(=O)(=O)c2ccc(N)cc2)no1` [Sulfamethoxazole] as the molecule, how does the growth [1] read?
A: The growth was 0.252 ± 0.0032.

Q: And the growth (E. coli TESEC Mtb Alr [2]; [5])?
A: The growth was 0.271 ± 0.017.

Q: And the growth (E. coli TESEC Mtb Alr [2]; [6])?
A: The growth was 0.212 ± 0.011.

Q: What about the growth (E. coli TESEC Mtb Alr [2]; [7]) of the same molecule?
A: The growth was 0.228 ± 0.0092.

Q: What about the growth (E. coli TESEC Mtb Alr [2]; [8]) of the same molecule?
A: The growth was 0.126 ± 0.0035.

Q: And the growth (E. coli TESEC Mtb Alr [2]; [9])?
A: The growth was 0.139 ± 0.0076.

Q: And the growth (E. coli TESEC Mtb Asd; [10])?
A: The growth was 0.404 ± 0.042.

Q: And the growth (E. coli TESEC Mtb Asd; [11])?
A: Its growth is 0.41 ± 0.063.

Q: What about the growth (E. coli TESEC Mtb DapB; [12]) of the same molecule?
A: The growth was 0.185 ± 0.011.

Q: And the growth (E. coli TESEC Mtb DapB; [13])?
A: The growth was 0.205 ± 0.024.

Q: What about the growth [3] of the same molecule?
A: The growth was 0.45 ± 0.031.

Q: What about the growth (E. coli TESEC Mtb Alr [4]; [14]) of the same molecule?
A: The growth was 0.432 ± 0.013.

Q: What about the growth (E. coli TESEC Mtb Alr [4]; [15]) of the same molecule?
A: Its growth is 0.346 ± 0.005.

Q: What does the source list for `CN(C)CCC(c1ccc(Br)cc1)c1ccccn1` (stereo unspecified) [Brompheniramine maleate]?
A: growth [1]: 0.218 ± 0.0069; growth (E. coli TESEC Mtb Alr [2]; [5]): 0.293 ± 0.0063; growth (E. coli TESEC Mtb Alr [2]; [6]): 0.264 ± 0.0057; growth (E. coli TESEC Mtb Alr [2]; [7]): 0.209 ± 0.037; growth (E. coli TESEC Mtb Alr [2]; [8]): 0.162 ± 0.0032; growth (E. coli TESEC Mtb Alr [2]; [9]): 0.15 ± 0.008; growth (E. coli TESEC Mtb Asd; [10]): 0.179 ± 0.0086; growth (E. coli TESEC Mtb Asd; [11]): 0.302 ± 0.079; growth (E. coli TESEC Mtb DapB; [12]): 0.179 ± 0.01; growth (E. coli TESEC Mtb DapB; [13]): 0.253 ± 0.025; growth [3]: 0.45 ± 0.043; growth (E. coli TESEC Mtb Alr [4]; [14]): 0.398 ± 0.011; growth (E. coli TESEC Mtb Alr [4]; [15]): 0.339 ± 0.02

Q: What does the source list for `C=CCN1CCCC1CNC(=O)c1cc2nn[nH]c2cc1OC` (stereo unspecified) [Alizapride HCl]?
A: growth [1]: 0.234 ± 0.0057; growth (E. coli TESEC Mtb Alr [2]; [5]): 0.277 ± 0.0082; growth (E. coli TESEC Mtb Alr [2]; [6]): 0.271 ± 0.01; growth (E. coli TESEC Mtb Alr [2]; [7]): 0.218 ± 0.025; growth (E. coli TESEC Mtb Alr [2]; [8]): 0.191 ± 0.0082; growth (E. coli TESEC Mtb Alr [2]; [9]): 0.143 ± 0.0052; growth (E. coli TESEC Mtb Asd; [10]): 0.299 ± 0.032; growth (E. coli TESEC Mtb Asd; [11]): 0.373 ± 0.05; growth (E. coli TESEC Mtb DapB; [12]): 0.217 ± 0.022; growth (E. coli TESEC Mtb DapB; [13]): 0.201 ± 0.017; growth [3]: 0.536 ± 0.045; growth (E. coli TESEC Mtb Alr [4]; [14]): 0.406 ± 0.011; growth (E. coli TESEC Mtb Alr [4]; [15]): 0.336 ± 0.011

Q: For `O=C(CCCCC(=O)Nc1c(I)cc(I)c(C(=O)O)c1I)Nc1c(I)cc(I)c(C(=O)O)c1I` [Iodipamide], which growth [1] is on record?
A: The growth was 0.249 ± 0.012.

Q: And the growth (E. coli TESEC Mtb Alr [2]; [5])?
A: Its growth is 0.298 ± 0.0095.

Q: And the growth (E. coli TESEC Mtb Alr [2]; [6])?
A: Its growth is 0.245 ± 0.0068.

Q: What about the growth (E. coli TESEC Mtb Alr [2]; [7]) of the same molecule?
A: Its growth is 0.191 ± 0.0062.

Q: What about the growth (E. coli TESEC Mtb Alr [2]; [8]) of the same molecule?
A: Its growth is 0.17 ± 0.0029.

Q: What about the growth (E. coli TESEC Mtb Alr [2]; [9]) of the same molecule?
A: Its growth is 0.143 ± 0.0046.

Q: And the growth (E. coli TESEC Mtb Asd; [10])?
A: The growth was 0.436 ± 0.022.

Q: And the growth (E. coli TESEC Mtb Asd; [11])?
A: The growth was 0.452 ± 0.049.

Q: And the growth (E. coli TESEC Mtb DapB; [12])?
A: Its growth is 0.213 ± 0.0095.

Q: What about the growth (E. coli TESEC Mtb DapB; [13]) of the same molecule?
A: Its growth is 0.239 ± 0.03.

Q: What about the growth [3] of the same molecule?
A: Its growth is 0.527 ± 0.092.

Q: And the growth (E. coli TESEC Mtb Alr [4]; [14])?
A: Its growth is 0.407 ± 0.013.

Q: What about the growth (E. coli TESEC Mtb Alr [4]; [15]) of the same molecule?
A: Its growth is 0.346 ± 0.014.

Q: For `C=CCOc1ccccc1OCC(O)CNC(C)C` (stereo unspecified) [Oxprenolol hydrochloride], which growth [1] is on record?
A: The growth was 0.2186 ± 0.001.

Q: What about the growth (E. coli TESEC Mtb Alr [2]; [5]) of the same molecule?
A: The growth was 0.281 ± 0.0082.

Q: And the growth (E. coli TESEC Mtb Alr [2]; [6])?
A: Its growth is 0.271 ± 0.0046.

Q: What about the growth (E. coli TESEC Mtb Alr [2]; [7]) of the same molecule?
A: Its growth is 0.1983 ± 0.00078.

Q: And the growth (E. coli TESEC Mtb Alr [2]; [8])?
A: Its growth is 0.208 ± 0.023.

Q: What about the growth (E. coli TESEC Mtb Alr [2]; [9]) of the same molecule?
A: Its growth is 0.141 ± 0.0071.

Q: What about the growth (E. coli TESEC Mtb Asd; [10]) of the same molecule?
A: The growth was 0.332 ± 0.062.

Q: What about the growth (E. coli TESEC Mtb Asd; [11]) of the same molecule?
A: The growth was 0.368 ± 0.013.

Q: And the growth (E. coli TESEC Mtb DapB; [12])?
A: Its growth is 0.204 ± 0.0052.

Q: And the growth (E. coli TESEC Mtb DapB; [13])?
A: The growth was 0.225 ± 0.031.

Q: What about the growth [3] of the same molecule?
A: The growth was 0.554 ± 0.095.

Q: What about the growth (E. coli TESEC Mtb Alr [4]; [14]) of the same molecule?
A: Its growth is 0.414 ± 0.0042.

Q: What about the growth (E. coli TESEC Mtb Alr [4]; [15]) of the same molecule?
A: The growth was 0.357 ± 0.0083.

Q: Which results are given for `CCn1cc(C(=O)O)c(=O)c2cc(F)c(N3CCN(C)CC3)cc21` [Pefloxacine]?
A: growth [1]: 0.0478 ± 0.00026; growth (E. coli TESEC Mtb Alr [2]; [5]): 0.0453 ± 0.00047; growth (E. coli TESEC Mtb Alr [2]; [6]): 0.0396 ± 0.00047; growth (E. coli TESEC Mtb Alr [2]; [7]): 0.0454 ± 0.0017; growth (E. coli TESEC Mtb Alr [2]; [8]): 0.04 ± 0.00096; growth (E. coli TESEC Mtb Alr [2]; [9]): 0.05157 ± 0.0004; growth (E. coli TESEC Mtb Asd; [10]): 0.0645 ± 0.0063; growth (E. coli TESEC Mtb Asd; [11]): 0.0631 ± 0.0043; growth (E. coli TESEC Mtb DapB; [12]): 0.0696 ± 0.0096; growth (E. coli TESEC Mtb DapB; [13]): 0.0585 ± 0.002; growth [3]: 0.0507 ± 0.0001; growth (E. coli TESEC Mtb Alr [4]; [14]): 0.0539 ± 0.00064; growth (E. coli TESEC Mtb Alr [4]; [15]): 0.0515 ± 0.00064

Q: Which growth [1] does the source give for `C[C@H]1C[C@@H]2[C@H]([C@@H](O)C[C@@]3(C)[C@H]2CC[C@]3(O)C(=O)CO)[C@@]2(C)C=CC(=O)C=C12` [Methylprednisolone, 6-alpha] here?
A: Its growth is 0.202 ± 0.0042.

Q: And the growth (E. coli TESEC Mtb Alr [2]; [5])?
A: Its growth is 0.254 ± 0.013.

Q: What about the growth (E. coli TESEC Mtb Alr [2]; [6]) of the same molecule?
A: Its growth is 0.243 ± 0.0096.

Q: And the growth (E. coli TESEC Mtb Alr [2]; [7])?
A: The growth was 0.1512 ± 0.0011.

Q: What about the growth (E. coli TESEC Mtb Alr [2]; [8]) of the same molecule?
A: Its growth is 0.116 ± 0.0032.

Q: What about the growth (E. coli TESEC Mtb Alr [2]; [9]) of the same molecule?
A: Its growth is 0.134 ± 0.0027.

Q: What about the growth (E. coli TESEC Mtb Asd; [10]) of the same molecule?
A: Its growth is 0.259 ± 0.024.

Q: And the growth (E. coli TESEC Mtb Asd; [11])?
A: The growth was 0.475 ± 0.018.

Q: What about the growth (E. coli TESEC Mtb DapB; [12]) of the same molecule?
A: The growth was 0.175 ± 0.0055.

Q: And the growth (E. coli TESEC Mtb DapB; [13])?
A: Its growth is 0.213 ± 0.023.

Q: And the growth [3]?
A: The growth was 0.459 ± 0.028.

Q: And the growth (E. coli TESEC Mtb Alr [4]; [14])?
A: The growth was 0.431 ± 0.0047.

Q: And the growth (E. coli TESEC Mtb Alr [4]; [15])?
A: The growth was 0.295 ± 0.021.
